# Screening results as filed in PubChem.
# Rv3671c protease: inhibits the M. tuberculosis serine protease Rv3671c | AID 2606 | 320,000 tested, 0.048% active | inhibition, % at 5.96 µM | P9WHR9; in the data active means inhibition above about 38%;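 further: extracellular domain of Rv3671c used as enzyme; 0% = enzyme with DMSO and 100% = no enzyme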
# Mtb betalactam: beta-lactam sensitization of Mtb H37Rv. AID 434955. M. tuberculosis H37Rv growth with meropenem, percent inhibition. 330,000 tested, 0.27% active. inhibition, % at 25 µM; call rule not given here;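 further: growth measured after seven days incubation then overnight dye step; 0% = bacteria only wells and 100% = bacteria with antibiotic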
# UGM FP inh: inhibitors of M. tuberculosis UDP-galactopyranose mutase; P9WIQ1; purified UGM, fluorescence polarization probe displacement; inhibition, % at 10 µM; 320,000 tested, 0.06% active; AID 504406; in the data active means inhibition above about 10%, passing the limit was not always enough
# Mtb FBA inh: Mtb fructose-bisphosphate aldolase inhibition; P9WQA3; purified M. tuberculosis FBA, fluorescence read-out; inhibition, % at 1 µM; 360,000 tested, 2.3% active; AID 588726; in the data active means inhibition above about 27%;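 further: 0% = vehicle and 100% = reference inhibitor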
# Target sequence (P9WQA3 whole entry, looked up): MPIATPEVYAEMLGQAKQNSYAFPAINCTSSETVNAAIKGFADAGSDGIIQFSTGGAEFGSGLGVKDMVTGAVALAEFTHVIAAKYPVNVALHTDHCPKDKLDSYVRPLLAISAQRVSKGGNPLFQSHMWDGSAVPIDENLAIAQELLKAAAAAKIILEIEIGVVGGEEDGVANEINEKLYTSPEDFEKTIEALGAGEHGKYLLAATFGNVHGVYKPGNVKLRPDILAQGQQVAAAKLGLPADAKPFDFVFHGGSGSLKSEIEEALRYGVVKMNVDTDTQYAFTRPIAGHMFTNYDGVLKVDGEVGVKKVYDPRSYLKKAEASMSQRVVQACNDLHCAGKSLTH
# RecA intein inh: blocks M. tuberculosis RecA intein splicing; inhibition, % (concentration not given with the values); cell-free RecA intein splicing, fluorescence; P9WHJ3; 290,000 tested, 0.75% active; in the data active means inhibition above about 30%;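 further: 0% = vehicle wells and 100% = reference inhibitor control wells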
# GDH-TPI inh: inhibits GDH-TPI coupling enzymes, artifact for Mtb FBA screen | 360,000 tested, 1.2% active | AID 588335 | GDH-TPI coupled enzyme counterscreen, NADH absorbance | inhibition, % at 4.8 µM; in the data active means inhibition above about 30%;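 further: 0% = DMSO wells and 100% = wells lacking the enzyme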
# Starred values were filed as active, the others as inactive; . = no result given; + = active, no number. A selection: hits, their analogues and other compounds. The true share with any hit is near 4%.
SMILES,Rv3671c protease,Mtb betalactam,UGM FP inh,Mtb FBA inh,RecA intein inh,GDH-TPI inh
COCCCn1c(=N)c(C(=O)NCC2CCCO2)cc2c(=O)n3cccc(C)c3nc21 (stereo not given),-3,3,-3,+,-405,2
O=C(CCN1C(=O)S/C(=C/c2ccccc2)C1=O)Nc1ccc(O)c(C(=O)O)c1,-5,1,4,-2,4,42*
CCCc1cc(=O)oc2cc(OCC(=O)N3CCC(C(N)=O)CC3)ccc12,-3,0,-1,26,.,11
COc1cc2c(cc1OC)-c1cc(N3CCCCCC3)nc(=O)n1CC2,3,-1,0,14,2,46*
CN1/C(=C/C(=O)COC(=O)CN2C(=O)C3CC=CCC3C2=O)C(C)(C)c2ccccc21 (stereo not given),.,.,.,6,.,30
CCOC(=O)CSc1nc2sc3c(c2c(=O)n1C1CCCCC1)CCN(C)C3,-1,64,1,20,34*,39*
CC1CCC(C(C)C)C(=O)/C1=C/c1ccc(N)cc1 (stereo not given),12,-2,-1,0,-1,36*
CC(C)c1[nH]nc2c1C(Cc1ccccc1)C(C#N)=C(N)O2 (stereo not given),-1,5,0,2,53*,11
O=c1oc2c(CN3CCOCC3)c(O)ccc2c2c1CCC2,1,-5,0,+,.,0
COc1ccc(OCc2ccc(/C=N\NC(=O)c3sccc3C)o2)cc1,.,5,-1,3,-2,19
COc1ccc(/C=N/N2CCN(C)CC2)cc1OC,-4,-8,0,3,1,16
O=C(NCc1ccccc1Cl)c1ccc2nc([C@H]3C[C@H](O)[C@@H](CO)O3)[nH]c2c1,.,.,.,-1,.,5
Cc1ccccc1Cc1c(C)nc2c(C(=O)NCc3ccco3)cnn2c1C,-7,43,-4,48*,17,6
O=C(O)c1ccc(N/N=C/c2ccc(-c3ccccc3)cc2)cc1,.,.,.,7,14,26
Cn1cc(C(=O)C(=O)N2CCOCC2)c2ccccc21,6,-18,2,-2,0,31*
O=C(Nc1ccccc1)Nc1nnc(/C=C/c2ccccc2Cl)s1,-4,-11,1,4,-1,3
Cn1c(O)c(N=NC(=O)CNC(=O)c2cccnc2)c2ccccc21,-4,-5,2,0,-1,39*
Cc1ccc(CSCC(=O)N(C)CC(=O)Nc2c(Cl)cccc2Cl)cc1,6,-1,3,1,-2,1
COCCNc1nc(N)c([N+](=O)[O-])c(NCC2CCCO2)n1 (stereo not given),4,-4,0,-3,1,38*
CC(C)c1[nH]nc2c1C(c1cccnc1)C(C#N)=C(N)O2 (stereo not given),-8,-3,3,-1,43*,1
CCc1ccc(NC(=O)c2cnc(N3CCN(c4ccccn4)CC3)c3ccccc23)cc1,-17,-1,3,1,7,6
CCCc1cc(=O)oc2c3c(cc(OCC(=O)NCC4CCC(C(=O)O)CC4)c12)OC(C)(C)CC3 (stereo not given),-8,-5,0,+,3,19
COC(=O)[C@@H](NS(=O)(=O)c1cc(Br)ccc1Br)C(C)C,.,.,.,1,.,-16
CC(=O)NC1C(=O)N(CCN2CCOCC2)c2ccc(Br)cc21 (stereo not given),11,1,-1,-1,51*,5
C/C=N/NC(=O)c1cc(Br)ccc1O,8,4,1,4,-4,16
SMILES,Rv3671c protease,Mtb betalactam,UGM FP inh,Mtb FBA inh,RecA intein inh,GDH-TPI inh
N#Cc1nc(-c2cccs2)oc1NCCCN1CCOCC1,-2,4,0,+,-4,15
Cc1ccc(/C=N/Nc2cc(C)nc(N3CCOCC3)n2)cc1,11,0,-2,-2,-3,31*
Cc1cc(=O)n(Cc2ccccc2)c(O)c1C#N,-7,-5,-1,6,2,11
CC(=C/c1ccccc1)/C=N/NC(=O)c1cnccn1,3,-11,0,-2,1,43*
CC(=O)Oc1cc2oc(=O)cc(C)c2cc1Cl,-6,4,2,+,-79,11
CC1(C(=O)NS(=O)(=O)C2CC2)CCCN(C(=O)Cc2ccc(F)cc2)C1 (stereo not given),.,.,.,0,.,-6
CCOC(=O)N/N=C/c1ccc(N(CC)CC)cc1O,0,-9,0,1,-1,41*
COc1ccc(N(CCC#N)C(=O)/C(C#N)=C\c2cccs2)cc1,11,-5,0,1,2,37*
COc1cccc(/C=C2\SC(=O)N(CCC(=O)N3CCC(C(=O)O)CC3)C2=O)c1,2,4,-3,-1,0,46*
CC(C)(C)c1[nH]nc2c1C(c1ccoc1)C(C#N)=C(N)O2 (stereo not given),1,0,3,2,56*,-5
O=C(c1ccccc1NS(=O)(=O)c1ccc([N+](=O)[O-])cc1[N+](=O)[O-])N1O[C@@H]2C=C[C@H]1C2,.,.,.,-4,.,15
COCOc1ccc(-c2ncc(OCCN3CCCC3=O)nc2NC(=O)c2cc3ccccc3s2)cc1,.,.,.,-2,.,21
CCc1ccc(/C=N\NC(=O)c2ccc(Br)o2)s1,0,4,-2,-2,2,47*
CCCCn1c(N)c(S(=O)(=O)c2ccc(C)cc2)c2nc3ccccc3nc21,-19,49,0,116*,-5,18
Cn1c(=O)c2cc(NC(=O)Nc3ccccc3)ccc2n1Cc1ccccc1,.,.,.,142*,.,4
CCOC(=O)CNc1c(-c2ccc(F)cc2)nc2cnccn12,-6,-9,2,87*,-106,6
CCn1c(-c2ccccc2)c(C(=O)O)c2ccccc21,-10,10,1,28*,1,-1
C/C=C(/C)C(=O)OC(C)(C)[C@@H]1Cc2c(ccc3ccc(=O)oc23)O1,6,-12,1,+,3,8
COc1ccc(NC(=O)Cn2c(CCC(=O)O)ccc2-c2ccccc2)cc1,4,-4,2,7,-5,2
CCOC(=O)c1ccccc1NC(=O)c1cc2sccc2n1C,-7,20,1,7,-2,32*
COc1ccc(NC(=O)CCC(=O)Nc2ccc3nc(N4CCOCC4)cc(C)c3c2)c(OC)c1,-4,3,-2,14,1,-5
Cc1nn(C(C)C(=O)NCc2ccco2)c(C)c1[N+](=O)[O-] (stereo not given),5,0,-3,4,1,-3
CS(=O)(=O)N1CCC(C(=O)Nc2ccc(Cl)cc2Cl)CC1,.,.,.,-3,.,4
CSc1c2c([nH]c(=O)c1C#N)-c1ccccc1CC2,.,.,.,175*,.,.
